In PubChem BioAssay AID1159580 (chemical genetic matrix, 2015):
The whole screen tested about 5,500 compounds, of which about 2,000 (36%) were called active. About 18% were inconclusive and are not listed. Rule as the data show it: active = normalized growth mostly below about 0.91 (no sharp cut-off); inconclusive = no clear call, values can overlap the other calls; inactive = mostly above about 0.92. This is one part of the list.

Test: chemical genetic growth profiling, strain panel (AID 1159580);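 also: tested at 20 µM; growth read once vehicle control cultures reached saturation at 30 °C; 1 = growth at the plate median or of vehicle wells; lower values mean less growth of the strain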
Details: growth OD

Measured: normalized growth

CCCCCC(O)C1C(=O)OC(C)C(O)/C=C/C=C/C=C/C=C/C=C(\C)C(O)CC(O)CC(O)CC(O)CC(O)CC(O)CC1O (configuration not stated)
inactive: S. cerevisiae deletion strains, locus YJR075W, strain HOC1, active compounds read low 0.994 | S. cerevisiae deletion strains, locus YKL009W, strain mrt4, active compounds read low 0.999 | S. cerevisiae deletion strains, locus YKL068W, active compounds read low 1.03 | S. cerevisiae deletion strains, locus YKL085W, strain MDH1 (second series), active compounds read low 0.975 | S. cerevisiae deletion strains, locus YKL085W, strain MDH1, active compounds read low 0.975 | S. cerevisiae deletion strains, locus YKL160W, strain elf1, active compounds read low 1.01 | S. cerevisiae deletion strains, locus YKL190W, strain CNB1, active compounds read low 1.01 | S. cerevisiae deletion strains, locus YKR001C, strain vps1, active compounds read low 1.03 | S. cerevisiae deletion strains, locus YKR026C, strain gcn3, active compounds read low 0.966 | S. cerevisiae deletion strains, locus YKR091W, strain srl3, active compounds read low 0.995 | S. cerevisiae deletion strains, locus YLL001W, strain dnm1, active compounds read low 1.01 | S. cerevisiae deletion strains, locus YLL026W, active compounds read low 0.982 | S. cerevisiae deletion strains, locus YLL041C, strain sdh2, active compounds read low 0.994 | S. cerevisiae deletion strains, locus YLR027C, strain aat2, active compounds read low 0.983 | S. cerevisiae deletion strains, locus YLR039C, strain RIC1, active compounds read low 1.08 | S. cerevisiae deletion strains, locus YLR058C, strain SHM2, active compounds read low 1.01 | S. cerevisiae deletion strains, locus YLR102C, strain apc9, active compounds read low 1.02 | S. cerevisiae deletion strains, locus YLR113W, strain HOG1, active compounds read low 0.951 | S. cerevisiae deletion strains, locus YLR221C, strain rsa3, active compounds read low 1 | S. cerevisiae deletion strains, locus YLR258W, strain gsy2, active compounds read low 0.991 | S. cerevisiae deletion strains, locus YLR262C, strain YPT6 (second series), active compounds read low 0.997 | S. cerevisiae deletion strains, locus YLR262C, strain YPT6, active compounds read low 1.09 | S. cerevisiae deletion strains, locus YLR268W, strain sec22, active compounds read low 1.02 | S. cerevisiae deletion strains, locus YLR320W, strain mms22, active compounds read low 0.992 | S. cerevisiae deletion strains, locus YLR330W, strain CHS5, active compounds read low 1.01 | S. cerevisiae deletion strains, locus YLR342W, strain FKS1 (second series), active compounds read low 1.06 | S. cerevisiae deletion strains, locus YLR342W, strain FKS1, active compounds read low 0.983 | S. cerevisiae deletion strains, locus YLR357W, strain rsc2, active compounds read low 0.972 | S. cerevisiae deletion strains, locus YLR370C, strain arc18, active compounds read low 0.982 | S. cerevisiae deletion strains, locus YLR371W, strain rom2, active compounds read low 1.02 | S. cerevisiae deletion strains, locus YLR384C, strain iki3, active compounds read low 0.985 | S. cerevisiae deletion strains, locus YLR418C, strain cdc73, active compounds read low 1.02 | S. cerevisiae deletion strains, locus YML016C, strain PPZ1, active compounds read low 1.01 | S. cerevisiae deletion strains, locus YML032C, strain rad52, active compounds read low 1.04 | S. cerevisiae deletion strains, locus YML120C, strain ndi1, active compounds read low 1 | S. cerevisiae deletion strains, locus YML124C, strain tub3, active compounds read low 1.02 | S. cerevisiae deletion strains, locus YMR058W, strain fet3, active compounds read low 0.997 | S. cerevisiae deletion strains, locus YMR078C, strain ctf18, active compounds read low 1.03 | S. cerevisiae deletion strains, locus YMR125W, strain sto1, active compounds read low 0.959 | S. cerevisiae deletion strains, locus YMR129W, active compounds read low 0.977 | S. cerevisiae deletion strains, locus YMR205C, strain PFK2, active compounds read low 0.955 | S. cerevisiae deletion strains, locus YMR223W, strain ubp8, active compounds read low 1.03 | S. cerevisiae deletion strains, locus YMR231W, strain pep5, active compounds read low 1 | S. cerevisiae deletion strains, locus YMR263W, strain SAP30, active compounds read low 1.01 | S. cerevisiae deletion strains, locus YMR307W, strain GAS1, active compounds read low 1.12 | S. cerevisiae deletion strains, locus YNL067W, strain RPL9B, active compounds read low 1.01 | S. cerevisiae deletion strains, locus YNL071W, strain lat1, active compounds read low 0.996 | S. cerevisiae deletion strains, locus YNL128W, strain TEP1, active compounds read low 0.998 | S. cerevisiae deletion strains, locus YNL153C, strain GIM3, active compounds read low 0.994 | S. cerevisiae deletion strains, locus YNL183C, strain NPR1, active compounds read low 0.928 | S. cerevisiae deletion strains, locus YNL209W, strain ssb2, active compounds read low 0.997 | S. cerevisiae deletion strains, locus YNL233W, strain BNI4, active compounds read low 1 | S. cerevisiae deletion strains, locus YNL248C, strain rpa49, active compounds read low 1.01 | S. cerevisiae deletion strains, locus YNL250W, strain rad50, active compounds read low 1 | S. cerevisiae deletion strains, locus YNL271C, strain bni1, active compounds read low 1.02 | S. cerevisiae deletion strains, locus YNL298W, strain CLA4, active compounds read low 1.02 | S. cerevisiae deletion strains, locus YNL307C, strain MCK1, active compounds read low 1.06 | S. cerevisiae deletion strains, locus YNL322C, strain KRE1 (second series), active compounds read low 0.989 | S. cerevisiae deletion strains, locus YNL322C, strain KRE1, active compounds read low 1.01 | S. cerevisiae deletion strains, locus YNR049C, strain mso1, active compounds read low 0.984 | S. cerevisiae deletion strains, locus YNR052C, strain pop2, active compounds read low 1.02 | S. cerevisiae deletion strains, locus YOL006C, strain TOP1, active compounds read low 1.01 | S. cerevisiae deletion strains, locus YOL012C, strain htz1 1.12 | S. cerevisiae deletion strains, locus YOL147C, strain pex11, active compounds read low 1.02 | S. cerevisiae deletion strains, locus YOR001W, strain rrp6, active compounds read low 1 | S. cerevisiae deletion strains, locus YOR061W, strain CKA2, active compounds read low 1.01 | S. cerevisiae deletion strains, locus YOR069W, strain VPS5, active compounds read low 0.999 | S. cerevisiae deletion strains, locus YOR070C, strain gyp1, active compounds read low 0.989 | S. cerevisiae deletion strains, locus YOR080W, strain dia2, active compounds read low 0.976 | S. cerevisiae deletion strains, locus YOR083W, strain WHI5, active compounds read low 1.01 | S. cerevisiae deletion strains, locus YOR106W, strain vam3, active compounds read low 1.01 | S. cerevisiae deletion strains, locus YOR136W, strain idh2, active compounds read low 1.03 | S. cerevisiae deletion strains, locus YOR144C, strain elg1, active compounds read low 1.03 | S. cerevisiae deletion strains, locus YOR184W, strain ser1, active compounds read low 1.06 | S. cerevisiae deletion strains, locus YOR231W, strain MKK1, active compounds read low 0.954 | S. cerevisiae deletion strains, locus YOR265W, strain rbl2, active compounds read low 0.995 | S. cerevisiae deletion strains, locus YOR270C, strain vph1, active compounds read low 1.01 | S. cerevisiae deletion strains, locus YOR290C, strain snf2, active compounds read low 0.995 | S. cerevisiae deletion strains, locus YOR316C, strain cot1, active compounds read low 1.02 | S. cerevisiae deletion strains, locus YPL051W, strain arl3, active compounds read low 0.996 | S. cerevisiae deletion strains, locus YPL055C, strain LGE1, active compounds read low 1.01 | S. cerevisiae deletion strains, locus YPL078C, strain atp4, active compounds read low 1.01 | S. cerevisiae deletion strains, locus YPL106C, strain sse1, active compounds read low 0.987 | S. cerevisiae deletion strains, locus YPL240C, strain hsp82, active compounds read low 1.02 | S. cerevisiae deletion strains, locus YPL241C, strain CIN2, active compounds read low 1.01 | S. cerevisiae deletion strains, locus YPL256C, strain CLN2, active compounds read low 0.975 | S. cerevisiae deletion strains, locus YPR119W, strain clb2, active compounds read low 1.02 | S. cerevisiae deletion strains, locus YPR141C, strain kar3, active compounds read low 1.03 | S. cerevisiae deletion strains, locus YPR163C, strain tif3, active compounds read low 1.02 | S. cerevisiae deletion strains, locus YPR167C, strain met16, active compounds read low 1.02 | S. cerevisiae deletion strains, strain wtn01, active compounds read low 1.01 | S. cerevisiae strains, strain wild type, active compounds read low 1.01
